The results in this text go back to PubChem BioAssay.

The test system of assay [1] is Human papillomavirus type 1a protein E7 (residues 44-93). Description: small molecules binding HPV E7 44-93 – biochemical, small-molecule microarray, residues 44-93, 635 nm fluorescence, primary screen (AID 1108).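 Also: E7 fragment applied at 1 µg/mL in TBST for 1 h at 4 C; score combines spot fluorescence with its signal to noise ratio.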 The note with it: fluorescence 635 nm, higher = more signal.
Assay [2] can be described thus: hepatitis C replication reporter changes, two-sided – Huh7 cells, luciferase reporter, HCV replication inhibitor project, primary screen (AID 1109).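 Also: huh7 hepatoma cells harbouring a luciferase neomycin HCV replicon reporter; luciferase luminescence as measure of HCV replicon replication; test concentration not given here.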 Conditions: Huh7 HCV replicon luciferase reporter, 48 h; higher = more signal. Background: Reporter assays use an easily measured gene product as a stand-in for the process of interest.
Assay [3] deals with Left-right determination factor 2 (Homo sapiens) (UniProt O00292). Briefly: small molecules binding LEFTY2 protein – biochemical, small-molecule microarray, 635 nm fluorescence scan, primary screen (AID 1110). The note with it: higher = more signal.
Assay [4] has as its target Calmodulin-1 (Homo sapiens) (UniProt P0DP23). Description: small molecules binding calmodulin-1 with EGTA – biochemical, small-molecule microarray, Cy5-labelled CALM1, profiling panel (AID 1111).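 Also: labelled calmodulin applied in Tris saline Tween buffer holding calcium plus EGTA and DTT.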 Conditions: Cy5-CALM1 binding fluorescence, higher = more signal.
For assay [5] the target is unchanged. Description: small molecules binding Ca-loaded calmodulin-1 – biochemical, small-molecule microarray, Cy5-labelled CALM1, plus calcium, artefact control for SMM control-protein annotation, profiling panel (AID 1112).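 Also: score merges spot fluorescence with signal to noise from triplicate slides.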 Conditions: Cy5-CALM1 binding fluorescence, higher = more signal.
Assay [6] in a line: probe aWnt5a binding to arrayed compounds – biochemical, biotinylated probe, 635/667 nm fluorescence, primary screen (AID 1113).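 Also: score merges 667 nm fluorescence intensity with signal-to-noise per printed feature.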 The note with it: small-molecule microarray, higher = more signal.
Assay [7] in a line: probe aShh binding to arrayed compounds – biochemical, biotinylated probe, 635/667 nm fluorescence, primary screen (AID 1114).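 Also: probe is biotin-labelled aShh protein from a stem cell growth factor screen; measures binding of labelled protein to compounds printed on the slide; score merges feature fluorescence at 667 nm with signal-to-noise.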 The note with it: small-molecule microarray, higher = more signal.
Assay [8] in a line: probe aNog binding to arrayed compounds – biochemical, biotinylated probe, 635/667 nm fluorescence, primary screen (AID 1115).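 Also: probe is biotinylated aNog protein used at 0.15 µg/mL for 1 h at 4 C; z-score combines 667 nm fluorescence of each spot with its signal to noise.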 Conditions: small-molecule microarray, higher = more signal.
Assay [9] has as its target Torsin-1A-interacting protein 1 (Homo sapiens) (UniProt Q5JTV8). Briefly: compound microarray binding of lysate hLAP1 – cell lysate, small-molecule microarray, COS7 lysate, 635/667 nm fluorescence, primary screen (AID 1116). Conditions: 635 nm fluorescence, higher = more signal.
For assay [10], the target named is Alpha-bungarotoxin (Bungarus multicinctus) (UniProt P60615). Briefly: compounds binding labelled alpha-BTX control protein – biochemical, small-molecule microarray, Alexa647 label, 635/667 nm fluorescence, artefact control for SMM control protein annotation, profiling panel (AID 1117). The note with it: alpha-BTX-A647 binding fluorescence, higher = more signal.
The next assay addresses Albumin (Bos taurus) (UniProt P02769). Description: compounds binding labelled BSA control protein – biochemical, small-molecule microarray, Alexa647 label, 635/667 nm fluorescence, artefact control for SMM control protein annotation, profiling panel (AID 1118).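 Also: score merges 667 nm emission intensity and signal-to-noise per printed compound spot.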 Conditions: BSA-A647 binding, fluorescence 635 nm, higher = more signal.
Assay [11] in a line: probe aXIP binding to arrayed compounds – biochemical, NeuroSMM set, 635/667 nm fluorescence, primary screen (AID 1119).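 Also: probe is the protein aXip251-270 applied at 1 µg/mL to compound-printed slides; binding of probe to printed compounds measured as 667 nm fluorescence plus signal to noise.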 Conditions: small-molecule microarray, higher = more signal, called active from +8 up or from −8 down.
Assay [12] in a line: probe aNOTCH3 binding on compound microarray – biochemical, small-molecule microarray, 635/667 nm fluorescence, primary screen (AID 1120).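 Also: probe is a biotin-tagged antibody raised against NOTCH3 rather than NOTCH3 protein; score merges spot fluorescence near 667 nm with spot signal to noise.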 Conditions: higher = more signal.
A short description of assay [13]: probe aNOTCH2 binding on compound microarray – biochemical, small-molecule microarray, 635/667 nm fluorescence, primary screen (AID 1121).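 Also: score merges feature fluorescence read at 667 nm with its signal to noise.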 The note with it: higher = more signal.
The target in assay [14] is Carbonic anhydrase 2 (Homo sapiens) (UniProt P00918). Briefly: compounds binding carbonic anhydrase 2 – biochemical, small-molecule microarray, Alexa647-labelled CAII, profiling panel (AID 1122). The note with it: CAII-A647 binding fluorescence, higher = more signal.
Assay [15] can be described thus: COS7 lysate on small-molecule microarray, probe aHis, 635 nm (AID 1123).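 Also: z-score combines 667nm fluorescence intensity with signal-to-noise per printed compound spot.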 The note with it: COS7 cell lysate, fluorescence, higher = more signal.
The nature of assay [16]: probe aLAP1 signal on lysate-treated microarray – cell lysate, small-molecule microarray, COS7 lysate, primary screen (AID 1124).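 Also: lysate comes from COS7 cells expressing LAP1 and is applied at 0.3 µg/mL; score merges spot fluorescence near 667 nm with signal-to-noise over triplicate slides.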 The note with it: probe aLAP1, fluorescence, higher = more signal.
A further assay deals with Sam68 (KHDRBS1). Briefly: compounds binding KHDRBS1 protein – biochemical, small-molecule microarray, 635 nm fluorescence, primary screen (AID 1125).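 Also: score merges 667 nm channel intensity with signal to noise over triplicate slides.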 Conditions: higher = more signal.
For assay [17], the system named is Chordin-like protein 2 (CHRDL2). Description: compounds binding chordin-like 2 – biochemical, small-molecule microarray, 635 nm fluorescence, primary screen (AID 1126).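 Also: printed compound slides probed with Chrdl2 protein at 4 µg/mL for 1 h at 4 C; score merges 667 nm emission intensity with signal to noise over three replicate slides.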 The note with it: fluorescence 635 nm, higher = more signal.
Assay [18] deals with Concanavalin-A (Canavalia ensiformis) (UniProt P02866). Briefly: compounds binding concanavalin A lectin – biochemical, small-molecule microarray, Alexa647 label, 635 nm, artefact control for SMM control protein annotation, primary screen (AID 1127).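 Also: z combines 667 nm emission intensity with signal-to-noise across three replicate slides.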 Conditions: ConA-A647 binding fluorescence, higher = more signal.

Activity calls are given as the source filed them.

Left-right determination factor 2 (Homo sapiens), sequence (O00292 whole entry, looked up): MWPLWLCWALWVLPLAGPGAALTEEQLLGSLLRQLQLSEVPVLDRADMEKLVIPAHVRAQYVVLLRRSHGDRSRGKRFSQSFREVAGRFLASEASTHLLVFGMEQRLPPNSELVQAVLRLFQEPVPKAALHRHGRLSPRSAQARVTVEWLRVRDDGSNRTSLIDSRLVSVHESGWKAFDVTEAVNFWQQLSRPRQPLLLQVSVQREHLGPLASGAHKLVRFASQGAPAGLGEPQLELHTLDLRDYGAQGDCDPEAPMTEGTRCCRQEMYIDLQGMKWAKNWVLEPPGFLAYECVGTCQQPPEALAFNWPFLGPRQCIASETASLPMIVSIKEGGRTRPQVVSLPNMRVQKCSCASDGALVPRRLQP
Albumin (Bos taurus), sequence (P02769 whole entry, looked up): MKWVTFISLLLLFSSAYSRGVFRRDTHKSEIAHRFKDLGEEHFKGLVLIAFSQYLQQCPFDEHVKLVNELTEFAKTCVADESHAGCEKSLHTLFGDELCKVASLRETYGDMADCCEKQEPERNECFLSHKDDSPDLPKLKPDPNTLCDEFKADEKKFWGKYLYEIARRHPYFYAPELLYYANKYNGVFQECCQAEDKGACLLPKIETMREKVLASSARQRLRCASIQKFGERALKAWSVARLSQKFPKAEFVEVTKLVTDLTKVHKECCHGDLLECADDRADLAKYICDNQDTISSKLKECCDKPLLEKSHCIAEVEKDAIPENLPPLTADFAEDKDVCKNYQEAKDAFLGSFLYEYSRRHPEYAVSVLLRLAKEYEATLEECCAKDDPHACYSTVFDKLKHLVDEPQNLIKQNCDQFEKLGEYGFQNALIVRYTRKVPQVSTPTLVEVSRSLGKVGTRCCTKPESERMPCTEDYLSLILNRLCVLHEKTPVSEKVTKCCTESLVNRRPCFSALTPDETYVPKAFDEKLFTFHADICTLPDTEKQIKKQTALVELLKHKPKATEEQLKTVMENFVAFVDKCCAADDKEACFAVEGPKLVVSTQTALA
Concanavalin-A (Canavalia ensiformis), sequence (P02866 whole entry, looked up): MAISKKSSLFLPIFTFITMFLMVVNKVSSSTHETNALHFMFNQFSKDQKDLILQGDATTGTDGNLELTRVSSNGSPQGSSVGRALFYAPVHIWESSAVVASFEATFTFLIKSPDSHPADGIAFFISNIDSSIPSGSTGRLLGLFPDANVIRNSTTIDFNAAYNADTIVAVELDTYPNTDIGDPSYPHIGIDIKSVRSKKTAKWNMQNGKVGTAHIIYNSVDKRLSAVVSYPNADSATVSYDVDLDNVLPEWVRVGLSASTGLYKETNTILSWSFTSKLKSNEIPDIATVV
Torsin-1A-interacting protein 1 (Homo sapiens), sequence (Q5JTV8 whole entry, looked up): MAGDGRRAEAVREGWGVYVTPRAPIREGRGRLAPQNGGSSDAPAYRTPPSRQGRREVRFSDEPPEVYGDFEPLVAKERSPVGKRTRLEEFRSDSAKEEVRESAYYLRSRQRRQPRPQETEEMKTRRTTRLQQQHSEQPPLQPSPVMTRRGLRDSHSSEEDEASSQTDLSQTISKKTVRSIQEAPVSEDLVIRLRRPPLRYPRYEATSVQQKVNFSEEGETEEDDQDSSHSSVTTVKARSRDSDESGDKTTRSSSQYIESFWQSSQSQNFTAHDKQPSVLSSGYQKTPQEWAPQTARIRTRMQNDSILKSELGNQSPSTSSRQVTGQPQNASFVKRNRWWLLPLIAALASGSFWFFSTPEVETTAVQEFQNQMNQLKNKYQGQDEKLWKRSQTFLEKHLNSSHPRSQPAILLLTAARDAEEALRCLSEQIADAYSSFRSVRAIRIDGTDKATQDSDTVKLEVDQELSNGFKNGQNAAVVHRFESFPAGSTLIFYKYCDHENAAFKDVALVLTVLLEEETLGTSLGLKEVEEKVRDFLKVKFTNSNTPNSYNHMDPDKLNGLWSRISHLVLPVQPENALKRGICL
Alpha-bungarotoxin (Bungarus multicinctus), sequence (P60615 whole entry, looked up): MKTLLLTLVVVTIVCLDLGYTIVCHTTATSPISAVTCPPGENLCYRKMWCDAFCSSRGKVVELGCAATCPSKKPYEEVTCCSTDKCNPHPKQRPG

As to `C=CCNC(=O)[C@H]1[C@@H]2C(=O)O[C@@H](c3ccccc3)[C@@H](c3ccccc3)N2[C@@H](c2ccc(OCCO)cc2)[C@]12C(=O)N(C(=O)OCCOC)c1ccc(C#CC3=CCCCC3)cc12`, the composite z-score was -0.192 in assay [1]; 0.652 in [3]; 1.28 in assay [4]; 0.171 in assay [5]; 0.0243 in assay [6]; 0.0141 in [7]. The composite z-score in assay [8] is -0.038; in [9], 2.23; in assay [10] it was 2.5; with Albumin (Bos taurus), 0.401; in assay [12], 0.0813; in assay [13] it was -0.109. The composite z-score in assay [14] amounted to 0.643; in [15], 1.34; in [16], 0.737; in the assay on Sam68 (KHDRBS1), 1.31; in [17], 0.399; in assay [18], 1.12. In addition, the z-score in assay [2] was -1.94. Moreover, the composite Z-score in [11] was 0.495 (inactive).

With `C=CCN1C(=O)[C@@]2(O[C@@H](CCO)[C@H]([Si](C)(C)c3ccc(OC)cc3)[C@H]2C)c2cc(NC(=O)[C@H](C)O)ccc21`, the composite z-score in assay [1] is 1.37; in [3], 0.256; in assay [4], 0.929; in assay [5] it was -0.377; in assay [6], 0.0279; in assay [7], 0.0639. The composite z-score is -0.21 in [8]; 1.2 in assay [9]; 0.175 in assay [10]; 0.489 with Albumin (Bos taurus); -0.0343 in [12]; -0.126 in assay [13]. In addition, the composite z-score in assay [14] is 0.63; in [15], 1.68; in assay [16], 0.231; in the assay with Sam68 (KHDRBS1), 1.31; in assay [17] it was -0.0585; in assay [18] it was 0.584. Moreover, in [2], the z-score was -3.03. In addition, the composite Z-score in [11] was 0.0001 (inactive).

As for `NC(=O)[C@@H]1[C@H]2C(=O)O[C@H](c3ccccc3)[C@H](c3ccccc3)N2[C@H](c2ccccc2OCCO)[C@@]12C(=O)Nc1ccc(C#CCCO)cc12`, the composite z-score is 0.42 in assay [1]; -0.388 in [3]; 0.613 in assay [4]; 0.154 in assay [5]; -0.226 in assay [6]; -0.221 in assay [7]. The composite z-score in assay [8] was -0.139; in [9], 0.0571; in assay [10], 1.18; in the assay with Albumin (Bos taurus), 0.59; in assay [12] it was -0.218; in [13], -0.147. Also, the composite z-score in assay [14] is 0.71; in [15], 0.663; in [16] it was 0.148; in the assay on Sam68 (KHDRBS1), 0.13; in [17], -0.68; in [18], 1.18. For the same compound, in assay [2], the z-score is -1.02. The composite Z-score in [11] is -0.309 (inactive).

For the compound `COC(=O)C(CC#Cc1ccc2c(c1)[C@]1(C(=O)N2)[C@H](c2ccccc2OCCO)N2[C@H](c3ccccc3)[C@H](c3ccccc3)OC(=O)[C@H]2[C@@H]1C(=O)Nc1nc2ccccc2s1)C(=O)OC`, the composite z-score in [1] was 1.41; in assay [3], 0.397; in assay [4], 0.973; in assay [5], -0.196; in assay [6], -0.0239; in [7], 0.233. Further, the composite z-score in [8] was -0.466; in assay [9], 0.874; in assay [10], 1.5; in the assay with Albumin (Bos taurus), 0.67; in assay [12], 0.106; in [13] it was -0.0928. Further, the composite z-score came to 0.226 in [14]; 1.9 in assay [15]; 0.379 in assay [16]; 1.31 in the assay with Sam68 (KHDRBS1); 0.19 in assay [17]; 1.15 in assay [18]. This compound came in with a z-score in assay [2] of -2.02. Also, the composite Z-score in assay [11] was -0.364 (inactive).

`CCCC=C(CCC)[C@@H](NS(=O)(=O)c1cccc2cccnc12)c1ccc(C(=O)OC)cc1`: the composite z-score is 0.591 in assay [1]; 0.804 in assay [3]; 0.156 in assay [4]; -0.2 in assay [5]; 1.77 in [6]; 0.0093 in [7]. The composite z-score in [8] was 3.92; in [9] it was 0.354; in assay [10], -0.0527; in the assay with Albumin (Bos taurus), -0.207; in assay [12] it was 2.12; in [13], 1.16. Also, the composite z-score in [14] is 0.771; in [15], 0.313; in [16], 0.392; in the assay with Sam68 (KHDRBS1), 0.287; in assay [17], 0.599; in assay [18], 0.782. In assay [2], this compound displayed a z-score of 0.347. Also, the composite Z-score in assay [11] is 0.242 (inactive).

Turning to `C=CC[C@]1(C(=O)N(C)C)N=C(c2ccc(OCCCO)cc2)O[C@H]1c1ccccc1`, the composite z-score is 1.46 in assay [1]; -0.309 in assay [3]; 1.57 in assay [4]; 0.19 in assay [5]; 0.224 in [6]; 0.33 in assay [7]. The composite z-score is 1.15 in [8]; 0.765 in [9]; 1.25 in assay [10]; 0.641 in the assay with Albumin (Bos taurus); 0.297 in assay [12]; -0.124 in assay [13]. The composite z-score is 0.687 in assay [14]; 2.93 in assay [15]; 0.795 in assay [16]; 1.26 in the assay on Sam68 (KHDRBS1); -0.336 in [17]; 0.999 in [18]. The z-score in assay [2] is -2. In assay [11], the composite Z-score was -0.001 (inactive).
